Consider 15 compounds from PubChem BioAssay (NCI).

About 83,000 compounds went through this panel and 20% of them were active in at least one assay; those are over-represented in the sample as a whole.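 Cells were grown in 96-well plates and exposed to the test compound at a single concentration for 48 hours; results are reported as percent growth, with values below 10 considered active.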 A number with no mark means an inactive call. The source made the active and inactive calls.

Test systems include NCI-H23 lung; NCI-H226 lung; NCI-H322M lung; HOP-62 NSCLC; NCI-H460 lung; NCI-H522 lung; A549/ATCC NSCLC; 786-0 renal; COLO 205 colon.
Assay in all cases: NCI-60 one-dose screen, 48 h (100 = growth as untreated, 0 = no growth, -100 = all killed)
Holding throughout (conditions): 10 µM unless noted

Regarding `O=C1/C(=C/C=C/c2ccco2)SC(=S)N1C1CCCCC1`, the growth in the test on NCI-H23 lung is 91.3%; in the test with NCI-H226 lung, 105%; in the test on NCI-H322M lung, 97.4%; in the test with HOP-62 NSCLC, 102%; in the test on NCI-H460 lung, 95.7%; in the test with NCI-H522 lung it was 75.9%. For the same compound, the growth in the test with A549/ATCC NSCLC was 86.8%; in the test on 786-0 renal, 106%; in the test on COLO 205 colon, 72.9%.
Take `O=C(CN1CCN(c2cc(=O)[nH]c3ccc(F)cc23)CC1)Nc1ccc(Cl)cc1`: the growth in the test on NCI-H23 lung is 61.9%; in the test on NCI-H226 lung, 16.5%; in the test on NCI-H322M lung, 80.2%; with HOP-62 NSCLC, 43.9%; with NCI-H460 lung, 41.1%; in the test with NCI-H522 lung, 13.1%. Moreover, the growth was 71.8% in the test with A549/ATCC NSCLC, 36.3% with 786-0 renal and 112% with COLO 205 colon.
Take `O=C(Nc1ccc(Br)cc1)Nc1nc2ccc([N+](=O)[O-])cc2s1`: the growth was -21.9% (active) in the test on NCI-H23 lung; -3.17% (active) with NCI-H226 lung; 8.37% (active) with NCI-H322M lung; 0.86% (active) in the test on HOP-62 NSCLC; -3.34% (active) in the test on NCI-H460 lung; 3.86% (active) in the test with NCI-H522 lung. Further, the figures for the growth with A549/ATCC NSCLC, in the test on 786-0 renal and in the test on COLO 205 colon were 5.83% (active), 11.2% and -37% (active), respectively.
On to `CCc1cccc2c3c(sc12)C(c1ccc(OC)cc1)C(C#N)=C(/N=C/c1ccc(Cl)cc1)O3` (stereo not given), for which the growth with NCI-H23 lung is 19.9%; in the test on NCI-H226 lung it was 41.2%; in the test with NCI-H322M lung, 55.1%; with HOP-62 NSCLC it was 33.8%; with NCI-H460 lung, 11.5%; in the test with NCI-H522 lung, -40.4% (active). The growth in the test on A549/ATCC NSCLC is 41.5%; in the test with 786-0 renal it was 39.3%; in the test on COLO 205 colon, -18.9% (active).
In the case of `O=C(Nc1nonc1-c1ccccc1)c1ccc(C(F)(F)F)cc1`, the growth is 72.6% in the test with NCI-H23 lung; 89.4% in the test with NCI-H226 lung; 86.9% in the test with NCI-H322M lung; 81.5% in the test on HOP-62 NSCLC; 47.6% in the test on NCI-H460 lung; 82.7% in the test on NCI-H522 lung. The growth is 87.3% in the test with A549/ATCC NSCLC, 90.4% in the test with 786-0 renal and 119% in the test with COLO 205 colon.
As for `COc1ccc(C2CC(c3ccc(Nc4nc(NCCO)nc(N5CCOCC5)n4)cc3)=Nc3c(N)nc(N)nc3N2)cc1` (stereo not given), the growth with NCI-H23 lung is 99.1%; in the test on NCI-H226 lung, 94.8%; in the test on NCI-H322M lung, 95%; with HOP-62 NSCLC, 108%; in the test with NCI-H460 lung, 110%; with NCI-H522 lung, 95.6%. Besides, the growth is 104% with A549/ATCC NSCLC, 97.3% with 786-0 renal and 109% with COLO 205 colon.
As for `CC(C)(C)n1cc(-c2ccnc(NCCCNS(=O)(=O)c3cccc(F)c3)n2)c(-c2ccc(Cl)c(O)c2)n1`, the growth was 100% with NCI-H23 lung; 107% with NCI-H226 lung; 90.9% in the test with NCI-H322M lung; 111% with HOP-62 NSCLC; 93.6% in the test with NCI-H460 lung; 89.9% with NCI-H522 lung. Also, the growth is 93.6% in the test on A549/ATCC NSCLC, 99.7% in the test with 786-0 renal and 114% with COLO 205 colon.
As for `COc1ccc(/C=C(\C#N)C(=O)N2c3ccccc3Sc3ccc(SC)cc32)cc1F`, the growth with NCI-H23 lung was 91.4%; in the test on NCI-H226 lung, 88.8%; in the test on NCI-H322M lung it was 90%; with HOP-62 NSCLC it was 97%; with NCI-H460 lung it was 94.4%; in the test with NCI-H522 lung, 84.5%. Moreover, the growth in the test on A549/ATCC NSCLC was 85.7%; in the test with 786-0 renal it was 84.4%; in the test on COLO 205 colon, 111%.
On to `CC1(COc2ccc3ncc(C#Cc4cncc(C(=O)Nc5cccc(C(F)(F)F)c5)c4)n3n2)COC1`, for which the growth with NCI-H23 lung is 60.9%; in the test on NCI-H226 lung it was 25%; in the test on NCI-H322M lung, 95.9%; in the test on HOP-62 NSCLC, 63.7%; in the test on NCI-H460 lung, 85.4%; with NCI-H522 lung it was 75.5%. Besides, the results for the growth in the test on A549/ATCC NSCLC, in the test on 786-0 renal and in the test on COLO 205 colon were 88.3%, 97.9% and 80.7%, respectively.
On to `N#Cc1cn(Cc2ccc(Cl)cc2Cl)c(C(=O)c2ccc(Br)cc2)c1N`, for which the growth in the test with NCI-H23 lung is 93.8%; in the test on NCI-H226 lung it was 75.6%; in the test with NCI-H322M lung, 95%; in the test on HOP-62 NSCLC, 82.6%; with NCI-H460 lung, 95.9%; with NCI-H522 lung, 91.2%. Besides, the growth with A549/ATCC NSCLC was 98.2%; with 786-0 renal, 99.1%; with COLO 205 colon, 114%.
Regarding `COc1cc(/C=C2\C(=O)Nc3ccccc32)ccc1OCc1ccc(F)cc1`, the growth in the test on NCI-H23 lung is 99%; in the test on NCI-H226 lung, 100%; in the test on NCI-H322M lung, 103%; in the test on HOP-62 NSCLC it was 100%; in the test with NCI-H460 lung, 86.4%; in the test on NCI-H522 lung it was 91.9%. Further, the values for the growth in the test on A549/ATCC NSCLC, with 786-0 renal and with COLO 205 colon were 108%, 107% and 111%, respectively.
`CC(C)(C)c1ccc(C(=O)Nc2nc3ccc(O)cc3s2)cc1`: the growth was 54.8% in the test with NCI-H23 lung; 53.5% with NCI-H226 lung; 54.8% with NCI-H322M lung; 82.9% in the test on HOP-62 NSCLC; 19.1% in the test with NCI-H460 lung; 52.6% in the test with NCI-H522 lung. Moreover, the results for the growth with A549/ATCC NSCLC, in the test on 786-0 renal and in the test on COLO 205 colon were 38.4%, 2.03% (active) and 8.14% (active), respectively.
In the case of `CCc1nn2c(C)cc(C)nc2c1Cc1ccc(/C=C/CN2CCN(CCOCCOCCN3CCN(C/C=C/c4ccc(Cc5c(CC)nn6c(C)cc(C)nc56)cc4)CC3)CC2)cc1`, the growth with NCI-H23 lung is 26.2%; in the test with NCI-H226 lung it was 67.9%; with NCI-H322M lung it was 7.19% (active); in the test with HOP-62 NSCLC, 18.7%; in the test with NCI-H460 lung, -63.8% (active); in the test on NCI-H522 lung, -47.9% (active). Moreover, the growth in the test on A549/ATCC NSCLC was 11.7%; in the test on 786-0 renal, -79.3% (active); in the test on COLO 205 colon, -48.5% (active).
On to `CCOC(=O)c1c(Nc2ccccc2)nn2c(-c3cccs3)ccnc12`, for which the growth with NCI-H23 lung was 92.7%; in the test on NCI-H226 lung it was 89%; in the test with NCI-H322M lung, 94.4%; in the test with HOP-62 NSCLC it was 93.8%; with NCI-H460 lung it was 92.3%; in the test with NCI-H522 lung, 82.1%. Besides, the results for the growth with A549/ATCC NSCLC, in the test on 786-0 renal and with COLO 205 colon were 95.2%, 71% and 92.7%, respectively.
As for `O=C(CN1CCN(c2cc(=O)n(-c3ccccc3)c3ccccc23)CC1)Nc1cccc(C(F)(F)F)c1`, the growth is 55.5% in the test on NCI-H23 lung; 56.6% in the test with NCI-H226 lung; 82.4% in the test with NCI-H322M lung; 70.6% in the test with HOP-62 NSCLC; 57.9% with NCI-H460 lung; 56.5% in the test with NCI-H522 lung. Besides, the growth was 51.8% in the test with A549/ATCC NSCLC, 80.5% with 786-0 renal and 68.5% in the test on COLO 205 colon.
